Hit rate of the full screen: of about 69,000 compounds, about 8,600 (12%) showed an effect of 50% or more. What follows is part of a selection rich in strong results, with near analogues and random picks from the rest.
test system: Plasmodium berghei; assay: Screen against P. berghei liver stage (PbLuc), transformed with Luciferase, at 10uM; format: functional, HepG2; conditions: tested at 10 uM

Row | SMILES | INHIBITION [%]
1 | Cc1noc(CN2CCN(c3cncc(Cl)n3)CC2)n1 | 5.05
2 | Cc1nc(CN2CCN(C(=O)NC(C)c3cccnc3)CC2)cs1 (stereo not given) | 41.5
3 | Cc1cnc(C)c(-c2cc(O)c3c(c2)CN(c2ncccn2)CCO3)n1 | 53
4 | O=C(NCc1nn(-c2ccccc2)c2c1CCC2)N1CCCC(O)C1 (stereo not given) | -49.4
5 | Cc1cccc(N2CCN(C(=O)NC(C)c3nncn3C)CC2)c1C (stereo not given) | -48.4
6 | CN(C)c1nc2c(c(N(C)Cc3n[nH]c4c3CCCC4)n1)CCNCC2 | 70.2
7 | COC(C)(C)C(=O)NCC1CCN(Cc2cc3ccccc3[nH]2)C1 (stereo not given) | 40.8
8 | O=C(N1CCC(Nc2cccnn2)CC1)C1(c2ccc(F)cc2)CC1 | 30.2
9 | CN(C)CC(NC(=O)c1ccn(C)c(=O)c1)c1ccccc1 (stereo not given) | 4.34
10 | O=C1CCC(CCC(=O)N2CCC2c2cccs2)=NN1 (stereo not given) | 11.2
11 | COc1cccc(OCC(=O)N(C)c2cccnc2)c1 | 53.7
12 | Cc1c[nH]c(CN2CCCCC2CCc2cccc(O)c2)c(C)c1=O (stereo not given) | 39.9
13 | CS(=O)(=O)NC[C@H]1OC[C@@H]2CCN(Cc3ccc(F)cc3)C[C@@H]21 | -16.2
14 | Cc1cc(CCC(N)=O)cc(C2CCCN2Cc2ccnn2C)n1 (stereo not given) | -2.11
15 | NCc1cc(-c2ccccc2)n2nccc2n1 | 41.2
16 | COc1cc(C#N)ccc1OCC(=O)NS(=O)(=O)c1cccnc1 | 19.4
17 | O=C(Nc1cnccn1)[C@@H]1CCO[C@@H]2CCN(Cc3ccsc3)C[C@@H]21 | 12.4
18 | CN1CCCc2cc(-c3cncn3CCNC3CCS(=O)(=O)C3)ccc21 (stereo not given) | 32.3
19 | COc1ccc(C(=O)N2CCOC3(CNCCOC3)C2)c(OC)n1 (stereo not given) | 53.6
20 | Fc1ccc(CN2CC[C@H]3O[C@@H](COCc4cccnc4)CC[C@H]32)cc1 | 39.2
21 | CCc1ccc2ncn(Cc3ncc[nH]3)c(=O)c2c1 | 15.2
22 | Cc1cc(C2CCCN(CC(=O)N3CCc4ccccc43)C2)n[nH]1 (stereo not given) | 15.2
23 | CSc1cccc(CN2CCC(CCC(=O)Nc3ccccc3)CC2)c1 | 47.7
24 | COc1ccc(CN(C)C(=O)CSc2nnc(N)s2)c(OC)c1OC | 18.9
25 | Cc1cnn(CCNCc2nc(-c3ccsc3)oc2C)c1 | 47.4
26 | CC(=O)N1CCCN(C(=O)c2cnn(-c3ccccc3Cl)c2)CC1 | 47
27 | Cc1nn(C)c2nc(N(C)CCN(C)C)sc12 | 39.1

Row | SMILES | INHIBITION [%]
28 | CC(C)N1CCCC2(CCN(Cc3nncn3C(C)C)C2)C1=O (stereo not given) | -27.4
29 | CCc1nc2n(n1)CC(NCc1cnn(-c3ccccc3)n1)CC2 (stereo not given) | 10.9165
30 | CCSCCNc1cc(C)nc2c(C)c(C)nn12 | 39.9
31 | Cc1nnn2c1COC(CNCc1nccs1)C2 (stereo not given) | -3.24
32 | O=C(Cc1ccccc1F)N1CCN(Cc2noc(C3CC3)n2)CC1 | 52.3
33 | CCNc1ncc(C(=O)NC(CC)c2ccnn2C)cn1 (stereo not given) | 48.2
34 | Cc1cc(CN2CCC(N(C)Cc3nnc(C4CC4)n3C)C2)on1 (stereo not given) | 19.2
35 | c1ccc(-c2noc(CN3CCCC(Cn4cncn4)C3)n2)nc1 (stereo not given) | -23.8
36 | COc1ccc(Cl)cc1CC(=O)NS(=O)(=O)c1ccc(C(N)=O)cc1 | -18
37 | O=C(NC1CC1)C(c1ccccc1)N1CCN(Cc2ccc(Cl)s2)CC1 (stereo not given) | -65
38 | O=C(NCc1ccccc1-n1cccn1)N1CCC(N2CCCC2)C1 (stereo not given) | 17.4
39 | CCC(N)C(=O)N1CCC(OCc2ccc(Cl)c(Cl)c2)CC1 (stereo not given) | 47.7
40 | O=C(NCc1nn(-c2ccccc2)c2c1CCC2)NC1CC1 | 30.2
41 | CC(C)S(=O)(=O)CC(=O)N(Cc1ccsc1)c1ccccc1 | 54.4
42 | c1csc(-c2noc(CNCCn3cccn3)n2)c1 | 18.2
43 | O=C(c1cccc(F)c1)N1CCOC(c2nc(-c3ncccn3)no2)C1 (stereo not given) | 13.1
44 | CS(=O)(=O)c1snnc1C1CCN(Cc2ccncc2)CC1 | 67.7
45 | Cc1csc(CNC(=O)NC2CCCc3c2cnn3CCO)n1 (stereo not given) | 14
46 | CCN(CC)c1ccc(CNC(=O)C2(C)CCOCC2)cc1F | -37.1
47 | CC(C)c1ocnc1C(=O)N1CCC(=O)Nc2cccnc21 | 4.13
48 | CC(C(=O)N1CCCC1)N1CCN(c2ncc(Cl)cn2)CC1 (stereo not given) | 13.8
49 | CC(C)C(C(=O)N1CCCN(Cc2cscn2)CC1)n1cncn1 (stereo not given) | -22.9
50 | CCn1ncc2c1C(COC)N(C(=O)c1cscn1)CC2 (stereo not given) | 38.5
51 | Cc1nc[nH]c1CN1CCCC12CCN(c1ccccn1)CC2 | 20.9
52 | CC(C)c1nccc(CN2CCCC(O)(CN(C)C)C2)n1 (stereo not given) | 7.92
53 | Nc1ccnc(N2C[C@H]3CC[C@@H](C2)N(CC2CCC2)C3=O)n1 | -32.4
54 | Cn1cc(C(=O)N2CC[C@@H]3[C@@H]2CCN3Cc2cccnc2)cn1 | 10.8

Row | SMILES | INHIBITION [%]
55 | CN(C)Cc1cc(=O)n2c(n1)CN(C(=O)Cc1cccs1)CCC2 | 27.6
56 | CC(C)N1CCC(CC(=O)NC[C@H]2CCc3ccccc3O2)CC1 | 7.4
57 | CCc1ccc(C(=O)N2CCCn3nnc(Cn4cccn4)c3C2)cc1 | 52.3
58 | CC(C)n1nc2c(cc1=O)CN(CCOc1ccc(C#N)cc1)CC2 | -7.94
59 | CN(C)CC(=O)N1CCC2(CC1)COCCN(c1ncccn1)C2 | -13.2
60 | COCCN(C)C[C@@H]1CN(C(=O)c2ccc(O)c(Cl)c2)C[C@@H]1CO | 46.1
61 | COc1cccc(Oc2nc(C)c(C(=O)O)s2)c1OC | 45.5
62 | Cc1nc(CN2CCCC(Nc3ncnc4ccccc34)C2)no1 (stereo not given) | 90.2
63 | O=S(=O)(c1cccnc1)N1CCN(Cc2nc(-c3cccs3)cs2)CC1 | 57.1
64 | CSc1ccc(CN(C)Cc2noc(C(C)(C)C)n2)cc1 | 56.9
65 | Cc1noc(C)c1CN1CCC(N(C)Cc2noc(C(C)C)n2)C1 (stereo not given) | 29.8
66 | CC(O)(CNC(=O)c1c(F)cccc1Cl)C1CC1 (stereo not given) | 9.79
67 | N#Cc1cccc(C(=O)N2CC[C@H]3[C@H]2CCN3CC2CC2)c1 | 12.4
68 | CC(C)c1cc(C(=O)NCCc2nc3c(s2)CCC3)n(C)n1 | 89.6
69 | CCS(=O)(=O)N1CCCCC1c1nc(C)no1 (stereo not given) | 20.1
70 | Cn1cccc1C(=O)NC[C@H]1C[C@@H]2CN(C(=O)c3ccno3)C[C@H]2O1 | 42.3
71 | CC(=O)N1CCc2nnc(C3CCCCN3CC3CCCCC3)n2CC1 (stereo not given) | 42.4
72 | Cn1ncc2c1NC(=O)CC2c1ccccc1Cl (stereo not given) | 54.5
73 | CCc1c(C)nc2ccccc2c1N1CCC(O)CC1 | 24.4
74 | Cc1nc(C)n(CC2CCCCN2CC(=O)Nc2cc(C)on2)n1 (stereo not given) | 15.5
75 | Cc1cc(CN(C)S(=O)(=O)N2CCCC2c2ccc(C)o2)no1 (stereo not given) | 31.9
76 | CC(C1CCN(C(=O)c2coc(CN3CCOCC3)c2)CC1)N(C)C (stereo not given) | 35.8
77 | O=C(NCc1ccco1)[C@H]1CC[C@@H]2[C@@H](CCN2Cc2cccnc2)O1 | -66
78 | O=C(CCOc1ccccc1)N1CCC(Nc2cccnn2)CC1 | 50.4
79 | CSc1ccccc1C(=O)NCCC(O)c1ccco1 (stereo not given) | 45.7
80 | CC(C)(C)c1cc(C(=O)N2CCOC(c3cnccn3)C2)[nH]n1 (stereo not given) | 12.15
81 | O=S(=O)(Cc1ccccc1)NCc1ccco1 | 11.5

Row | SMILES | INHIBITION [%]
82 | CN(C)C(=O)CC1CC2(CCN(CC3CC3)CC2)Oc2ccccc21 (stereo not given) | -51.6
83 | c1cnn(Cc2nnc3n2CCCN(CC2CCOCC2)C3)c1 | 27.9
84 | CNc1cc(CNC(=O)c2ccnc(OC)c2)nc(-c2ccncc2)n1 | 32.3
85 | COc1cccc(N2CC3(CCN(Cc4nccn4C)C3)CC2=O)c1 (stereo not given) | 40.4
86 | O=C(c1ccsc1)N1CCO[C@@H]2CN(Cc3cccs3)C[C@@H]2C1 | -2.46
87 | COc1ccccc1OCC(=O)NS(=O)(=O)c1ccc(Cl)cc1F | 29.5
88 | CCCc1nc(CN2CCCC(c3noc(C4CC4)n3)C2)no1 (stereo not given) | 4.71
89 | O=C(Nc1ccc(-n2cccn2)cc1)N1CCC(O)C1 (stereo not given) | 42.3
90 | COc1ccc(CN(C)[C@@H]2CN(C(=O)c3cncs3)C[C@H]2O)cc1 | 56.8
91 | NC(C(=O)N1CCSc2ccccc2C1)c1ccccc1 (stereo not given) | -22.1
92 | CCc1nnc2n1CCN(Cc1csc(Cc3ccccc3)n1)C2 | 19.2
93 | CCC1CCN(CCn2cnc3c(C)csc3c2=O)CC1 | -7.25
94 | Cc1nc(-c2ccco2)ccc1C(=O)N1CCn2c(C)nnc2C1 | -17.6
95 | Cc1cc(C2CCCN(CC(=O)Nc3nc4c(s3)CCC4)C2)n[nH]1 (stereo not given) | 75.8
96 | COCc1nc(N(C)C)ncc1C(=O)NC(C)C | -1.58
97 | O=C(NCc1ccccc1)C1=NOC2(CCNC2)C1 (stereo not given) | 24.5
98 | Cc1nc(C)c(C)c(N2CCC(O)(c3ccc(F)cc3)CC2)n1 | 25.5
99 | CC1CCCN(Cc2c(C3CC3)[nH]c3ncccc23)C1 (stereo not given) | 19.6
100 | CCC(Nc1cccc(Oc2ccccn2)c1)C(N)=O (stereo not given) | 62
101 | COCC1CN(c2ncc(F)cn2)Cc2cnn(C)c21 (stereo not given) | 19.6
102 | N#Cc1ccc(NCC(=O)Nc2ccn(Cc3cccnc3)n2)cc1 | 41.4
103 | Clc1cccc(C2CCN(c3ncnc4c3CCNC4)C2)c1 (stereo not given) | 83
104 | Fc1ccc(CNCCn2cccn2)c(F)c1 | -13.3
105 | Cc1cccnc1NC(=O)C1(n2cnnn2)CCCCC1 | 49.5
